Records with an inconclusive call do not appear. The source made the active and inactive calls. The call rests on the fitted dose curve; in most records, active means well fitted inhibition curve with a large enough effect in the repeat runs; inconclusive means weak or mixed curves; inactive means no such curve, though single readings can be large or run the other way.
Target: Cytochrome P450 2C9 (Homo sapiens) (UniProt P11712)
Test: Cytochrome P450 family 2 subfamily C member 9 (CYP2C9) small molecule antagonists: luciferase biochemical (cell-free) qHTS assay (AID 1645842); further: nearly all actives have a fitted effect of over 55% in size
Outline: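 P450-Glo CYP2C9 system: proluciferin substrate with enzyme in mix containing 0.4% BSA, 10 min at room temperature, then NADPH regeneration solution added and incubated 1 h at 37C. Detection reagent stopped reaction; luminescence read after 20 min as RLU.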
Potency means the concentration at half of the fitted maximal effect.

Chain of Cytochrome P450 2C9 (Homo sapiens) (P11712 whole entry, looked up): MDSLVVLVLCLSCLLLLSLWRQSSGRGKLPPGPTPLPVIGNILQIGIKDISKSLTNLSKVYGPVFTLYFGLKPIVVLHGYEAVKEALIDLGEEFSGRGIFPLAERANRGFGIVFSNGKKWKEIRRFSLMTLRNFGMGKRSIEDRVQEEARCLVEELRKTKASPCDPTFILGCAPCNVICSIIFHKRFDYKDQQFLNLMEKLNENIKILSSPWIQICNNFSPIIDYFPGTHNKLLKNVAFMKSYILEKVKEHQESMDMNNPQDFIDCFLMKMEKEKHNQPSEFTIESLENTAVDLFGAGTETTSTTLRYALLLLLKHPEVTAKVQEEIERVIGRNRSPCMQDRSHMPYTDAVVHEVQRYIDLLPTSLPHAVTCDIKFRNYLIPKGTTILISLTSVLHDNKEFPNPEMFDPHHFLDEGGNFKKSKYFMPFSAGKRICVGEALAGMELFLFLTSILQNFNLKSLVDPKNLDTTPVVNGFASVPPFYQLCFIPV

Row | SMILES | Potency
1 | COc1ccc(-c2cn3cccnc3n2)cc1NC(=O)c1cc(C)cc(C)c1 | 4.77 µM (active)
2 | CCC(Sc1nc2nccnc2c(=O)n1Cc1ccc(C)cc1)C(=O)NC1CCCCC1 (stereo not given) | 9.52 µM (active)
3 | COc1ccc(CC(=O)NCC(c2cccs2)S(=O)(=O)c2ccc(Cl)cc2)cc1 (stereo not given) | 2.39 µM (active)
4 | CCc1nnc(NC(=O)CSc2nc3c([nH]c4ccccc43)c(=O)n2-c2ccc(OC)cc2)s1 | 4.25 µM (active)
5 | COc1cccc(CNC(=O)C2CCCN(c3nn4cc(-c5ccc(C)cc5)nc4s3)C2)c1 (stereo not given) | 2.39 µM (active)

Source: PubChem BioAssay (NCATS)
